In the library only some 3.5% were active in any assay of this set; here they are far more common.
Autofluor counter: flagged as autofluorescent in microsphere protease counterscreen | AID 624483 | compound autofluorescence counterscreen, microsphere flow cytometry; hits give high values | fluorescence intensity (test concentration not listed) | 3.1% of 360,000 active; in the data active = fluorescence intensity above about 16000; inconclusive = no clear call, values can overlap the other calls
BoNT-F LC inh: BoNT F light chain protease inhibition; Multiplex microsphere protease cleavage assay, flow cytometry; inhibition, % at 10 µM; 0.22% of 360,000 active; AID 588497; in the data active = inhibition above about 35%, passing the limit was not always enough; inconclusive = no clear call, values can overlap the other calls; note: plate controls were buffer without enzyme for full effect and enzyme alone for no effect
Anthrax LF prot: anthrax lethal factor protease inhibition. multiplex microsphere protease cleavage assay, LF. 0.12% of 360,000 active. P15917. AID 588501. inhibition, % at 10 µM; note: plate controls were buffer without enzyme for full effect and enzyme alone for no effect
BoNT A protease: BoNT A light chain protease inhibition | multiplex microsphere protease substrate cleavage, flow cytometry | 0.17% of 360,000 active | inhibition, % at 10 µM; note: plate controls were buffer without enzyme for full effect and enzyme alone for no effect
The depositor's hits bear a star; ? = inconclusive. Cut-off read from the data, not from the text of the source, unless noted: active = inhibition above about 30%; inconclusive = no clear call, values can overlap the other calls; inactive = below that.

SMILES	Autofluor counter	BoNT-F LC inh	Anthrax LF prot	BoNT A protease
Cc1ccc(NC(=S)NC(=O)c2c(-c3ccccc3Cl)noc2C)cc1	22637*	-1.4	-0.2	?
COc1cc(C(=S)N2CCCC2)ccc1O	20063*	1.6	-0.5	1.9
O=C(O)c1cc(Cl)ccc1NC(=O)C1CCCO1 (centres undefined)	9580	-8.7	2.8	-0.4
COc1cccc(-c2cc(C(=O)Nc3cccc(O)c3)no2)c1	24356*	-4.8	-2.3	-2.6
Cc1cccc(C)c1NC(=O)c1cccn(Cc2ccc3c(c2)OC(F)(F)O3)c1=O	16867*	7.0	-13.0	10.0
CCC(C)(C)NC(=O)CN(C(=O)CNS(=O)(=O)c1ccc(F)cc1)c1ccc2c(c1)OCCO2	4641	-2.3	-4.8	-0.7
O=C(Cc1cccs1)Nc1nc(-c2ccc(F)cc2F)cs1	17771*	-8.6	-1.3	-5.8
Cc1ccc(C(=O)OCC(=O)Nc2ncc(C(F)(F)F)cc2Cl)cc1NC(=O)c1ccco1	20917*	-4.0	0.7	-3.8
CCn1c2ccccc2c2cc(NC(=O)c3cc(C)on3)ccc21	4612	-3.4	-2.6	1.2
Cc1nnsc1C(=O)Nc1ccccc1	2545	-1.8	1.9	-0.6
O=C(Nc1ccc2c(c1)OCO2)N1CCN(c2ccccc2Cl)CC1	11444	3.7	-5.3	-0.2
Cn1c(C(=O)Nc2ccc3c(c2)OCCO3)cc2sccc21	16792*	-7.1	-6.5	-1.8
CCN(c1ccc(N=Cc2c(O)n(Cc3ccc(OC)cc3)c(=O)c3ccccc23)cc1)C(C)C	55670*	52.0*	13.3	37.4*
O=C(NCc1ccco1)c1cc(-c2cccc(Cl)c2)on1	21505*	3.0	-11.5	2.6
COC(=O)C(NC(=O)c1ccccc1C(=O)O)c1ccc2ccccc2c1 (centres undefined)	3534	4.6	-4.1	-6.5
Cc1ccc(S(=O)(=O)N2CCN(C(=O)C3COc4ccccc4O3)CC2)cc1C (centres undefined)	19329*	4.9	-2.6	?
CCCCCCCCCS(=O)(=O)N/N=C/c1cccc([N+](=O)[O-])c1	19668*	0.9	-2.0	3.4
Cc1cc(=O)oc2cc(OCC(=O)NCc3cccnc3)ccc12	23262*	-6.1	-3.2	-1.7
Cc1ccc(-c2nnn(CC(=O)N(c3ccccc3)C(C(=O)NC(C)(C)C)c3cccs3)n2)o1 (centres undefined)	3275	21.7	3.4	0.2
NNC(=O)c1nn(-c2ccc(Cl)cc2)ccc1=O	23538*	-4.2	-2.0	?
CCOc1ccc(CC(=O)NNC(=S)NC)cc1Br	5479	0.1	-4.9	0.2
Cc1cc(Cl)ccc1OC(C)c1nnc(N)s1 (centres undefined)	16493*	-1.2	-2.3	-0.8
O=C(O)C1C2C=CC(C2)C1C(=O)NCCCn1ccnc1 (centres undefined)	22134*	-0.1	-2.4	0.3
CC1(C)NC(=O)N(CC(=O)O)C1=O	17429*	-3.9	-3.8	-1.8
CN(CC(=O)N1CCCc2c1c(=O)oc1ccc(O)cc21)Cc1ccccc1	20887*	-5.4	-0.1	-3.9
SMILES	Autofluor counter	BoNT-F LC inh	Anthrax LF prot	BoNT A protease
Cc1[nH]c2ccccc2c1C(=O)C(C)OC(=O)c1ccc(Cl)nc1 (centres undefined)	5725	1.5	1.0	1.2
CCC(CO)NCc1ccc(OC2CCCC2)cc1 (centres undefined)	23277*	-10.4	-0.9	-2.9
CC(C)(C)NC(=O)CSc1nnc(-c2ccncc2)o1	2010	6.3	-1.4	0.8
CCOC(=O)c1ccc(NC(=O)C(CC)(CC)C(=O)OCC)cc1	18219*	-9.3	2.1	-3.8
CCOC(=O)CSc1nc(C)cc(C)n1	2533	-1.3	1.4	0.2
CCc1ccccc1N(CC(=O)NC(C)(C)CC)C(=O)CCC(=O)Nc1nccs1	3798	?	-0.4	1.8
CCc1nnc(NC(=O)/C=C/c2ccco2)s1	2625	44.1*	1.9	4.0
CC(C)NC(=O)c1sc2nc3c(c(-c4cccs4)c2c1N)CN(C)CC3	2421	-13.5	-3.2	0.7
CCCN(CC1CC1)C(=O)COC(=O)c1oc2c(F)cccc2c1C	6264	-3.9	-12.6	-1.1
c1ccc2c(c1)ncn2-c1cncnc1	5651	-6.4	-2.9	-0.2
O=S(=O)(c1ccc(Cl)cc1)N1CCNCC1	3776	-9.0	-6.5	-2.1
CC(=O)c1ccc(N2CCN(C(=O)c3ccc4c(=O)n(-c5ccccc5)c(=O)[nH]c4c3)CC2)cc1	22374*	1.4	-1.1	1.5
CCn1c(SCC(=O)N/N=C/C=C\c2ccccc2[N+](=O)[O-])nc2ccccc21	22694*	-1.8	1.2	?
Cc1cc(C)c(C)c(S(=O)(=O)N2CCC(C(=O)OCC(=O)N3c4ccccc4NC(=O)C3(C)C)CC2)c1C	24651*	-3.6	-2.4	-1.7
CN(C(=S)NC(=O)c1ccccc1Br)C1CCCCC1	16560*	-2.5	-4.6	-1.3
COc1ccc(OCC(=O)NNc2c3ccccc3nc3ccccc23)cc1	16716*	-1.7	-5.8	-0.2
COc1cc2c(cc1OC)CN(C(=O)CCCN1C(=O)c3ccccc3C1=O)CC2	22299*	-1.9	-1.8	?
COc1cc2c3c(c1)-c1c(sn(-c4cc(OC)ccc4OC)c1=S)C(C)(C)N3C(=O)C2=O	21539*	1.3	-6.3	2.0
CCC12CCC3c4ccc(O)cc4CCC3C1CC(O)C2O (centres undefined)	4651	-4.2	-0.6	-0.5
Cc1c(Cl)cccc1NC(=O)CN1CCN(CCO)CC1	22331*	2.0	-11.1	1.5
CCCNC(=S)NNC(=O)c1cc(C2CC2)nc2ccccc12	5886	-1.4	1.5	-0.1
CN1CCc2nc3sc(C#N)c(N)c3c(-c3cccs3)c2C1	19864*	-12.2	-0.7	15.1
C=CCn1c(SCC(=O)Nc2cc(C)ccc2OC)nnc1-c1ccco1	3117	-2.9	-4.0	-0.3
Cc1oc2c(c(C)cc3oc(=O)c(CC(=O)N[C@@H](CCCNC(N)=O)C(=O)O)c(C)c32)c1C	4273	1.9	-0.7	-1.7
COC(=O)c1cc2c(N)c(C(=O)c3ccccc3)sc2nc1C(OC)OC	4239	?	-13.4	?
SMILES	Autofluor counter	BoNT-F LC inh	Anthrax LF prot	BoNT A protease
O=S(=O)(c1cccc(S(=O)(=O)N2CCC(Cc3ccccc3)CC2)c1)N1CCOCC1	4080	6.5	2.9	1.3
COc1cc(C(=O)NC2CCN(Cc3nnnn3Cc3cccs3)CC2)cc(OC)c1OC	22671*	0.8	-7.5	0.7
Brc1cnc(N2CCCC2)nc1N1CCOCC1	21599*	-0.3	0.2	?
Oc1ccc(C(=S)N2CCCCC2)cc1	3097	7.0	-6.0	0.0
O=C1CCCC2=C1C(c1cccs1)Nc1ccc3ncccc3c12 (centres undefined)	23605*	-1.0	2.7	?
COc1ccc(-c2nnn(CC(=O)NCCc3c[nH]c4ccccc34)n2)cc1OC	21211*	-3.7	-2.3	-2.1
O=C(Cn1nnc(-c2ccccc2NC(=O)C2CC2)n1)NC1CCCCC1	6780	-12.4	-3.5	-0.9
Cc1c(C(=O)N2CCN(S(=O)(=O)c3ccccc3)CC2)oc2ccccc12	7117	-9.4	-2.1	-3.5
COC(=O)c1ccc(Cl)c(NC(=O)CN2CCN(C)CC2)c1	23083*	-3.3	-4.2	?
Cc1ccc(S(=O)(=O)NC(=O)Nc2ccccc2)cc1	4093	1.5	-4.9	-0.1

Screens: PubChem BioAssay, NMMLSC
